# Source: PubChem BioAssay (Tox21)
# Inconclusive results are not listed. A number with no mark means an inactive call. The source made the active and inactive calls. Unless noted, calls come from the whole dose curve.
# Molecular target: Retinoic acid receptor RXR-alpha (Homo sapiens) (UniProt P19793)
# Assay: qHTS assay to identify small molecule agonists of the RXR signaling pathway (AID 1159527); note: nearly all actives have a fitted effect of over 35% in size; note: potency is the fitted concentration of half-maximal effect
# Conditions: HEK293T RXRa-UAS-bla, beta-lactamase ratio, 16 h; series mostly up to 76.8 µM; activation: at the top concentration
# Method in brief: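 16 hr incubation of compound-treated RXR-alpha-UAS-bla HEK 293T cells (2% charcoal-stripped FBS, 37 C) preceded a 2 hr room-temperature LiveBLAzer FRET substrate step and blue/green fluorescence measurement.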
# % is set by controls: 0 for no effect and ±100 for the full control effect.
# Retinoic acid receptor RXR-alpha (Homo sapiens), sequence (P19793 whole entry, looked up): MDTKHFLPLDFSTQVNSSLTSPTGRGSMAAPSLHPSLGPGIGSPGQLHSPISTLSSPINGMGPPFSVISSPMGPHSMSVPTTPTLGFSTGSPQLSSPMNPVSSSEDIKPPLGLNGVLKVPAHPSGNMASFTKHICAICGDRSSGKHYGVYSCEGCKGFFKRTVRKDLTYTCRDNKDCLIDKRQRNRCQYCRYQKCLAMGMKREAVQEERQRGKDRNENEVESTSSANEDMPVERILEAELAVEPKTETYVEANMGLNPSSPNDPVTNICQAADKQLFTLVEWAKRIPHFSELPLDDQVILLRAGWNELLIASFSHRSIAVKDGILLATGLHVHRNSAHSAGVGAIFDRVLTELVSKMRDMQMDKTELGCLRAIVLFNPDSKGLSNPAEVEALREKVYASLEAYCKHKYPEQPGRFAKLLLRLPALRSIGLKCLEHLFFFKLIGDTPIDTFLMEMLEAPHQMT
SMILES,activation,Potency
CC(Oc1c(Cl)cccc1Cl)C1=NCCN1 (stereo unspecified),-15.7% [at 35.3 µM],–
CC(=O)Nc1ccc(C)c(Cl)c1,5.18%,–
C=CCCCCCCCCO,1.32%,–
CCN(CC)CC1CCCCN1CC(=O)N1c2ccccc2C(=O)Nc2cccnc21 (stereo unspecified),1.14% [at 35.3 µM],–
OCCN1CCN(CCO)CC1,5.17%,–
CC(C)C(=O)OCC(C)(C)C(O)C(C)C (stereo unspecified),0.841%,–
CN(CC1(C)CCCO1)S(=O)(=O)c1ccc(Cl)c(S(N)(=O)=O)c1 (stereo unspecified),3.89% [at 35.3 µM],–
Cc1ccc(C(C)C)cc1O,-1.69%,–
Cc1c[nH]c(=S)[nH]c1=O,4.88%,–
O=C(O)c1cccc(Cl)c1Cl,10.8%,–
OC[C@H]1O[C@@H](O[C@H]2[C@H](O)[C@@H](O)[C@H](O)O[C@@H]2CO)[C@H](O)[C@@H](O)[C@H]1O,7.04%,–
COC(C)CCO (stereo unspecified),-2.5%,–
CC(C)c1ccccc1,0.828%,–
CCCc1c2oc(C(=O)O)cc(=O)c2cc2c(=O)cc(C(=O)O)n(CC)c12,4.53% [at 35.3 µM],–
O=C1C=CC(=O)O1,-3.94%,–
CC1=NN(c2cc(Cl)c(S(=O)(=O)O)cc2Cl)C(=O)C1N=Nc1ccc(S(=O)(=O)O)cc1 (stereo unspecified),-0.454%,–
Oc1ccccc1F,-14.9%,–
CC(C)CCCCCCc1ccc(OCCOCCO)cc1,-4.65%,–
CCC(=O)Nc1ccc(O)cc1,7.61% [at 35.3 µM],–

SMILES,activation,Potency
C/C(=N\O)[C@@H](C)NCC(C)(C)CN[C@H](C)/C(C)=N/O,-6.38% [at 35.3 µM],–
OCc1c2ccccc2cc2ccccc12,-0.483%,–
O=C1Nc2ccc([N+](=O)[O-])cc2C1=O,-4.4%,–
O=S(=O)(O)C(F)(F)F,5.65%,–
OCc1ccccc1O,-3.17% [at 35.3 µM],–
c1ccc(CN(CC2=NCCN2)c2ccccc2)cc1,-6.99% [at 35.3 µM],–
Cc1ncc(CO)c(CN)c1O,12.3% [at 35.3 µM],–
COC(=O)C(C)O (stereo unspecified),–,12.6 µM (active)
O=c1[nH]cnc2c1ncn2[C@@H]1O[C@H](CO)[C@@H](O)[C@H]1O,-0.986% [at 35.3 µM],–
Cn1cnc2c(F)c(Nc3ccc(Br)cc3Cl)c(C(=O)NOCCO)cc21,-4.17% [at 35.3 µM],–
NC(Cc1ccc(F)cc1)C(=O)O (stereo unspecified),12.3% [at 6.98 µM],–
O=Cc1ccc(F)c(Br)c1,4.78%,–
Cc1cn([C@@H]2O[C@H](CO)[C@@H](O)[C@@H]2F)c(=O)[nH]c1=O,8.11% [at 35.3 µM],–
C=C(C)C(=O)OCCOP(=O)(O)O,10.1%,–
CC1CN(c2ccccc2)NC1=O (stereo unspecified),6.16%,–
CCOc1ccc(NC(N)=O)cc1,9.81%,–
CCCCNCCCC,8.75%,–
FC(F)(F)c1ccccc1,-1.61%,–
Nc1cccc(S(=O)(=O)O)c1,-10.2%,–

# Tested on: not listed separately
# Assay: qHTS assay to identify small molecule agonists of the RXR signaling pathway - cell viability counter screen (AID 1159529; active = well fitted cell-killing curve with a large enough effect in the repeat runs;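 note: HEK 293T cells carrying an RXR-alpha UAS beta-lactamase reporter; nearly all actives have a fitted effect of over 50% in size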)
# Conditions: RXR-alpha-bla HEK293T viability, CellTiter-Glo, 16 h; series mostly up to 76.8 µM; activity change, negative = cytotoxicity: at the top concentration
# Method in brief: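 In this parallel viability measure, GeneBLAzer RXR-alpha HEK 293T cells (2% charcoal-stripped FBS) were given a 5 hr preincubation, treated with compounds 16 hr at 37 C, and read by CellTiter-Glo luminescence.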
row,SMILES,"activity change, negative = cytotoxicity"
1,CC(Oc1c(Cl)cccc1Cl)C1=NCCN1 (stereo unspecified),-9.68% [at 35.3 µM]
2,CC(=O)Nc1ccc(C)c(Cl)c1,-12.6%
3,C=CCCCCCCCCO,-2.18%
4,CCN(CC)CC1CCCCN1CC(=O)N1c2ccccc2C(=O)Nc2cccnc21 (stereo unspecified),8.24% [at 35.3 µM]
5,OCCN1CCN(CCO)CC1,0.26%
6,CC(C)C(=O)OCC(C)(C)C(O)C(C)C (stereo unspecified),-10.5%
7,CN(CC1(C)CCCO1)S(=O)(=O)c1ccc(Cl)c(S(N)(=O)=O)c1 (stereo unspecified),1.92% [at 35.3 µM]
8,Cc1ccc(C(C)C)cc1O,-8.19%
9,Cc1c[nH]c(=S)[nH]c1=O,0.206%
10,O=C(O)c1cccc(Cl)c1Cl,-11%
11,OC[C@H]1O[C@@H](O[C@H]2[C@H](O)[C@@H](O)[C@H](O)O[C@@H]2CO)[C@H](O)[C@@H](O)[C@H]1O,-4.42%
12,COC(C)CCO (stereo unspecified),-3.12%
13,CC(C)c1ccccc1,2.47%
14,CCCc1c2oc(C(=O)O)cc(=O)c2cc2c(=O)cc(C(=O)O)n(CC)c12,10.7% [at 35.3 µM]
15,O=C1C=CC(=O)O1,5.63%
16,CC1=NN(c2cc(Cl)c(S(=O)(=O)O)cc2Cl)C(=O)C1N=Nc1ccc(S(=O)(=O)O)cc1 (stereo unspecified),11.2%
17,Oc1ccccc1F,3.23%
18,CC(C)CCCCCCc1ccc(OCCOCCO)cc1,7.58%
